A selection: hits, their analogues and other compounds. The true share with any hit is near 3.9%.
Vc quorum ag = quorum light induction in luxS cqsA deficient V. cholerae; V. cholerae BH1578 lux reporter, luminescence, 6 h; activation, % at 18.7 µM; 350,000 tested, 0.16% active; AID 588436; in the data active means activation mostly above about 9.7%, no sharp cut-off
Mtb FBA inh = inhibitors of M. tuberculosis fructose-bisphosphate aldolase. purified M. tuberculosis FBA, fluorescence read-out. P9WQA3. inhibition, % at 1 µM. 360,000 tested, 2.3% active. AID 588726
Target sequence (P9WQA3 whole entry, looked up): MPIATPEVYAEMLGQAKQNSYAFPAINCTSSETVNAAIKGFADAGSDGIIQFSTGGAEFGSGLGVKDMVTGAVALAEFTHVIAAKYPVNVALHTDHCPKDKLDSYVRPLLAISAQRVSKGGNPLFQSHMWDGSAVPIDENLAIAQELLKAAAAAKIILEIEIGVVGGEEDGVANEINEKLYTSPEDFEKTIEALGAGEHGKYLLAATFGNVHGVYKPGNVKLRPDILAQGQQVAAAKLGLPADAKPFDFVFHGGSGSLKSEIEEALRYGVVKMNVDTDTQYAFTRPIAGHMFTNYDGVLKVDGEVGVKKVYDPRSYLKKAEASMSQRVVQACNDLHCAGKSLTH
SARS 3CLpro inh = SARS-CoV 3CLpro protease inhibition. P0C6X7. recombinant SARS-CoV 3CLpro, quenched FRET peptide cleavage. inhibition, % at 6 µM. 290,000 tested, 0.14% active. AID 1706; in the data active means inhibition above about 12%
GDH-TPI counter-1 = counter-screen for M. tuberculosis FBA inhibitors: GDH-TPI coupled enzymes. GDH-TPI coupled enzyme counterscreen, NADH absorbance. inhibition, % at 4.8 µM. 360,000 tested, 1.2% active. AID 588335; in the data active means inhibition above about 30%
PrPC TRFRET = reduces human prion protein on the cell surface. inhibition, % at 13.8 µM. cell surface PrPC, TR-FRET read-out. AID 720596. 370,000 tested, 0.43% active; in the data active means inhibition above about 24%
Mtb FBA confirm = confirmation of M. tuberculosis fructose-bisphosphate aldolase inhibitors; inhibition, % at 1 µM; AID 651616; purified M. tuberculosis FBA, fluorescence read-out; shares compounds with Mtb FBA inh; 5,600 tested, 78% active
GDH-TPI counter-2 = counter-screen for M. tuberculosis FBA inhibitors: GDH-TPI coupled enzyme inhibition; inhibition, % at 1 µM; GDH-TPI coupled enzyme counterscreen, fluorescence; AID 652141; 5,600 tested, 81% active; shares compounds with Mtb FBA inh; in the data active means inhibition above about 10%
Hits are given with their value; . = inactive; / = no result given; + = active, no number. Unless noted, no stated cut-off is given here; in the data, active means inhibition above about 27%; inactive means the rest.

SMILES	Vc quorum ag	Mtb FBA inh	SARS 3CLpro inh	GDH-TPI counter-1	PrPC TRFRET	Mtb FBA confirm	GDH-TPI counter-2
c1ccc2[nH]c(-c3ccncc3)nc2c1	/	30	.	.	.	+	179
COc1cc2c(cc1O)CC1c3c(cc(O)c(OC)c3-2)CCN1C (centres undefined)	.	27	.	.	.	101	95
COc1ccc(S(=O)(=O)N2CCCC(C(=O)NCc3ccccc3)C2)cc1 (centres undefined)	.	.	.	.	.	/	/
CCN(CC)C(=O)CC[C@H]1CC[C@]2(CCCN(Cc3ccc(OC)cc3)C2)O1	/	/	/	/	.	/	/
CCc1cc2c(COC(=O)c3c(C)noc3C)cc(=O)oc2cc1O	.	33	.	32	.	85	62
COc1ccc2[nH]c(=O)c(-c3nnn(-c4ccc(F)cc4)n3)cc2c1	.	.	/	.	.	/	/
CCOC(=O)Nc1c(C(=O)OC)[nH]c2cc(OC)ccc12	.	.	.	.	.	/	/
c1ccc(CNCCc2ccc3c(c2)OCO3)nc1	.	.	.	.	.	/	/
CN(CCC#N)S(=O)(=O)c1ccc2[nH]cc(C(=O)NCCc3ccccc3)c(=O)c2c1	.	.	.	.	.	/	/
CCOC(=O)Nc1nnc(Cc2ccc(Cl)c(Cl)c2)s1	.	103	.	.	.	63	47
COc1ccccc1NC(=O)Nc1cccnc1	.	.	.	.	.	/	/
Cc1ccc(-c2nc3c(c(=O)[nH]c(=O)n3Cc3ccccc3)n2Cc2ccccc2)o1	.	38	.	.	.	153	133
c1ccc(-c2ccnc3ncnn23)nc1	.	.	.	.	.	/	/
COc1ccc(-c2nnc(-c3ccccc3)o2)cc1OC	.	31	.	.	.	149	107
CC(C)[C@H](NC(=O)c1cccc(S(=O)(=O)N2CCCC2)c1)c1nc2ccccc2[nH]1	/	.	.	.	.	/	/
O=C(Nc1nc2nc(-c3ccccc3)cc(-c3ccccc3)n2n1)c1ccco1	.	43.2	.	.	.	132.2	97.8
Cc1c(C)c2ccc(OCC(=O)Nc3ccc(S(N)(=O)=O)cc3)c(C)c2oc1=O	.	41	.	.	.	78	73
OC[C@@H]1[C@@H](c2ccc(Cl)cc2)C(c2cccc(Cl)c2)=NN1c1ccccc1	.	63	/	.	.	158	102
CCCCNC(=O)c1cnc(Cc2c[nH]c3ccccc23)c(I)c1	.	.	/	.	.	/	/
CCOC(=O)c1c(C)nc2ncccn12	/	75	.	.	.	37	38
CCOc1ccc(-n2c(SCC(=O)Nc3ccc(S(=O)(=O)Nc4nccs4)cc3)nnc2-c2ccncc2)cc1	/	/	/	/	.	/	/
Cc1ccc(C2=CC(c3ccccc3)n3ncnc3N2)cc1 (centres undefined)	.	67	/	.	.	88	67
COC(=O)/C=C/C(=O)Nc1cccnc1	.	.	.	.	.	/	/
Cn1cc(Cc2ccc(C(=O)NCc3ccccc3)cn2)c2ccccc21	.	.	/	.	.	/	/
CCCCn1c(NCc2ccc(N(C)C)cc2)nc2ccccc21	.	.	.	.	.	/	/
SMILES	Vc quorum ag	Mtb FBA inh	SARS 3CLpro inh	GDH-TPI counter-1	PrPC TRFRET	Mtb FBA confirm	GDH-TPI counter-2
O=C(CC(=O)c1cccs1)c1ccncc1	.	.	/	.	.	/	/
O=C1NC(=O)C2(CCCC2c2ccccc2)N1 (centres undefined)	.	.	/	.	.	/	/
C=C(C)CNC(=S)N/N=C/c1ccc(N2CCOCC2)cc1	.	53.3	.	41.7	.	52.8	51.9
CCc1ccc(CN(C)C(=O)c2cc(=O)c3ccccc3o2)cc1	.	.	.	.	.	/	/
CCN(CC)C(=O)CC[C@H]1CC[C@]2(CCCN(C(=O)c3ccco3)C2)O1	/	/	/	/	.	/	/
COc1ccc2c(CC(=O)Nc3nc(C)cs3)coc2c1	.	.	.	.	.	/	/
CC(C)(C)n1nnnc1C(c1cc2ccccc2o1)N(CCC#N)Cc1ccccc1 (centres undefined)	/	/	/	/	.	/	/
CCC(C)NC(=O)c1cnn2c(C)c3c(nc12)CCCC3 (centres undefined)	.	46	.	.	.	+	+
COc1cc(-c2nc(-c3ccccc3)c(-c3ccc(F)cc3)[nH]2)cc2c1OCO2	.	30.7	.	.	.	102.7	70.7
COc1ccc(Cn2c(N)c(S(=O)(=O)c3cccs3)c3nc4ccccc4nc32)cc1	.	48.6	.	.	.	115.3	78.7
Cn1ccc2c(-c3ccc4[nH]ccc4c3)cc3c(c21)C1CCC3O1 (centres undefined)	/	47	/	/	.	57	39
Cc1ccc(-n2nc(C)c(NC(=O)COC(=O)c3ccccc3NCCO)c2C)cc1	.	68	/	.	.	80	65
Cc1ccn2c(NCc3ccccc3)c(-c3cccc(SC4CCCCC4)c3)nc2c1	.	28.3	/	.	.	38.6	30.0
O=S(=O)(NCCc1ccncc1)c1ccc(S(=O)(=O)N2CCCCCC2)cc1	.	.	.	.	.	/	/
COc1ccc2c(c1)c1ncn(CCN3CCCC3)c(=O)c1n2C	.	89	.	.	.	90	74
Cc1ccc(C(=O)NNc2c3ccccc3nc3ccccc23)cc1	.	36.1	.	.	.	96.9	103.2
CN1CCN(C(=O)c2ccc3nc(-c4ccccc4)c(-c4ccccc4)nc3c2)CC1	.	30.2	.	.	.	168.1	135.2
CC(C)n1c(=O)c2ccccc2n1Cc1cn(-c2ccc(Cl)cc2)nn1	/	56	/	/	.	35	30
COC(=O)c1ccc(C#Cc2ccccc2)o1	.	58	.	.	.	49	57
Cc1cc(OCC(=O)NCc2ccccn2)c2c(C)cc(=O)oc2c1	.	79.4	.	.	.	102.5	72.2
COc1ccc2[nH]c(=O)c(-c3nnn(-c4ccccc4)n3)cc2c1	.	34	.	.	.	176	128
NCCCC[C@@H](C(=O)N1CCNCC1)n1cc([C@@H](N)CC(N)=O)nn1	.	.	/	.	.	/	/
CCOC(=O)c1[nH]c2ccc(OC)cc2c1N=CN(C)C	.	39	.	.	.	+	175
CN1CCN(C(=O)C[C@@H]2CC[C@@H]3[C@H](COC[C@@H](O)CN3Cc3cccc(Cl)c3)O2)CC1	/	/	/	/	.	/	/
CCN1C(=O)CS/C1=N\S(=O)(=O)c1ccc(C)cc1	.	47	.	.	.	77	79
CC(=O)n1cc(N(C(=O)CCl)c2ccccc2)c2ccccc21	.	.	.	.	.	/	/
CCCCCCSc1cc(-c2nc3ccc(C)cn3c2NCCCC)ccc1OC	.	28	/	.	.	139	107
